Results from PubChem BioAssay AID504861 (Broad Institute, 2011).
About 290 (24%) of roughly 1,200 compounds were called active. Another 3% or so got no clear call; they are omitted.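 How the source made its calls: active means compounds lowering cell viability signal with fitted half-maximal concentration at most ten times their highest tested concentration; inconclusive means flat fit with 30 to 70% signal loss, or poor fit; inactive means the rest.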 The list is a sample of the results. Measured potencies and affinities stand elsewhere.

Assay: cytotoxicity in HEK293T cells – cell-based, CellTiter-Glo luminescence, cherry-picks, cytotoxicity control for LMP1 NF-kB inhibitor project, dose response (AID 504861)
Conditions: HEK293T viability, CellTiter-Glo ATP luminescence, 48 h; series mostly up to 26 µM

| SMILES | outcome |
| --- | --- |
| O=S(=O)(N/N=C/c1ccccc1F)c1ccccc1 | inactive |
| Cc1cc(N2CCOCC2)c2c(N)c(Br)cc(C)c2n1 | inactive |
| C=CCn1c(=O)/c(=C/c2ccc(Cl)cc2)s/c1=C(\C#N)c1nnc2n1CCCCC2 | inactive |
| NC(=O)CC(NC(=O)c1ccccc1)c1ccc(NC2CCN(Cc3ccccc3)CC2)c([N+](=O)[O-])c1 (stereo unspecified) | inactive |
| C=CCN1CCN(C(CC(C)C)c2nnnn2CCOC)CC1 (stereo unspecified) | inactive |
| CCC(C)(C)NC(=O)C(c1ccc(F)cc1)N(CCOC)C(=O)CCC(=O)Nc1nccs1 (stereo unspecified) | inactive |
| O=C(CCS(=O)(=O)c1ccccc1)Nc1nccs1 | inactive |
| CCC(=O)OC1c2ccccc2C(=O)N1Cc1ccccc1 (stereo unspecified) | inactive |
| COc1ccc(S(=O)(=O)N2CCN(CC(=O)Nc3cc(OC)cc(OC)c3)CC2)cc1 | inactive |
| COC(=O)C1=C(C(=O)c2ccccc2)C(c2ccccc2)n2nnnc2N1 (stereo unspecified) | inactive |
| O=C(CN1C(=O)CCOc2ccccc21)Nc1ccc(Cl)c(S(=O)(=O)N2CCOCC2)c1 | inactive |
| CCCCCCCCOC(=O)/C=C/c1c(C)[nH]c(=O)[nH]c1=O | inactive |
| Cc1c(NC(=O)c2cc(-c3cccs3)nc3ccccc23)c(=O)n(-c2ccccc2)n1C | inactive |
| Cn1cccc1/C=C1\CC(C(C)(C)C)C/C(=C\c2cccn2C)C1=O (stereo unspecified) | inactive |
| O=C(c1ccc(COc2ccccc2Cl)o1)N1CCCC1 | inactive |
| CCCCCCNC(=O)O[C@]12C[C@@H](C(=O)OC)[C@@H](C(=O)OC)C[C@@]1(O)CN(S(=O)(=O)c1ccc(C)cc1)C2 | inactive |
| COC(=O)CN(c1ccccc1F)S(=O)(=O)c1ccc(C)cc1 | inactive |
| COc1ccc(-c2[nH]ncc2-c2ccc3c(c2)OCCO3)c(O)c1 | inactive |
| N#CC1=C(N)OC2=C(C(=O)CCC2)C12C(=O)N1CCCc3cccc2c31 (stereo unspecified) | inactive |
| COC(CNC(=O)c1ccc(N2CCC3(CC2)OCCO3)c([N+](=O)[O-])c1)OC | inactive |
| COc1ccc(C)cc1S(=O)(=O)N(CC(=O)Nc1cc([N+](=O)[O-])ccc1C)c1ccc(C)c(C)c1 | inactive |
| Cc1cc(C(=O)COC(=O)c2cccc(NS(C)(=O)=O)c2)c(C)n1CC1CCCO1 (stereo unspecified) | inactive |

| SMILES | outcome |
| --- | --- |
| O=C(O)c1cccc(NC(=O)c2cn(-c3ccccc3)nc2-c2ccc(F)cc2)c1 | inactive |
| Cc1ccc(C(=O)Nc2ncc3c(Cl)cccc3n2)cc1 | inactive |
| CCn1c(CCNC(=O)c2ccc(OC)cc2)nnc1SCc1ccc(Cl)cc1Cl | inactive |
| CC(C)(C)c1ccc(-c2noc(CCC(N)=O)n2)cc1 | inactive |
| CCOC(=O)c1cn2nc(N3CCCC3)ccc2n1 | inactive |
| Cc1ccc(NC(=O)C(=O)Nc2ccccn2)cc1 | inactive |
| Cc1ccc(NC(=S)NCc2cccs2)cc1 | inactive |
| S=C(NN=C1C2CC3CC(C2)CC1C3)Nc1ccccc1 | inactive |
| O=C(Nc1cccc(Cl)c1)Nc1cccc(C(=O)O)c1 | inactive |
| CNC1(C)[C@H]2CC[C@H](C2)C1(C)C (stereo partly specified) | inactive |
| CC(=O)c1cccc(NC(=O)Nc2ccc(C(=O)N3CCOCC3)cc2)c1 | inactive |
| CCCCCc1ccc(-c2ccc(/C=C/C(=O)O)cc2)nc1 | inactive |
| COc1ccc(-c2nc(C)ncc2-c2ccccc2)c(O)c1 | inactive |
| Cc1ccc(N(Cc2cc3ccccc3[nH]c2=O)C(=O)c2ccco2)c(C)c1 | inactive |
| O=C(O)c1cccc(Nc2ccnc(Nc3cccc(C(=O)O)c3)n2)c1 | inactive |
| CCN(C(=O)CSc1nnc(Nc2cccc(C)c2C)s1)C1CCS(=O)(=O)C1 (stereo unspecified) | inactive |
| COc1ccc(-c2nc(CN3CCC(C(=O)N4CCOCC4)CC3)c(C)o2)cc1C | inactive |
| Cc1cc(C)c2sc(NC(=O)C3CC3)nc2c1 | inactive |
| CCOC(=O)Oc1c(OC)cc(C(=O)O[C@@H]2C[C@@H]3CN4CCc5c([nH]c6cc(OC)ccc56)[C@H]4C[C@@H]3[C@H](C(=O)OC)[C@H]2OC)cc1OC | inactive |
| Nc1ccn([C@@H]2O[C@H](CO)[C@@H](O)[C@@H]2O)c(=O)n1 | inactive |
| Cc1cc(N2CCCC2=O)cc(C)c1S(=O)(=O)Nc1c(C)nn(C)c1C | inactive |
| Cn1cccc1-c1cc(C(=O)N2CCc3c([nH]c4ccccc34)C2c2ccccn2)[nH]n1 (stereo unspecified) | inactive |

| SMILES | outcome |
| --- | --- |
| COc1ccc(-c2oc3ncnc(NCCN4CCOCC4)c3c2-c2ccc(OC)cc2)cc1 | inactive |
| CSc1nc(C)nc2c1c(=O)n(C)c(=O)n2C | inactive |
| Cc1ccc(/C=C/c2nc3ccccc3s2)s1 | inactive |
| Cn1cc(CC(=O)NCCCN2CCCC2)c2ccccc21 | inactive |
| CCc1cc(Cl)c(OC)c(C(=O)NC[C@@H]2CCCN2CC)c1O | inactive |
| c1ccc2c3c([nH]c2c1)C(C1CCCCC1)N(Cc1ncc[nH]1)CC3 (stereo unspecified) | inactive |
| Cc1ccc(C(=O)Nc2sc(Cc3ccc4c(c3)OCO4)c(C)c2C(N)=O)cc1 | inactive |
| O=C(Nc1ccc(N2CCOCC2)cc1)c1cnccn1 | inactive |
| CCN(CC)c1ccc(NC(=O)c2cccc(F)c2)c(C)c1 | inactive |
| Cn1ncc(Cl)c1C(=O)NC1CCCC1 | inactive |
| COc1ccccc1N1CCN(CCCNC(=O)C2CCCN(c3ncnc4c3nc3n4CCCCC3)C2)CC1 (stereo unspecified) | inactive |
| CNC(=O)c1[nH]cnc1C(=O)N[C@@H](CCCCNC(=O)OC(C)(C)C)C(=O)OC(C)(C)C | inactive |
| CCOC(=O)c1c(-n2cccc2)sc2c1CCCC2=O | inactive |
| Cc1ccccc1C(=O)c1c[nH]c(C(=O)NCc2ccco2)c1 | inactive |
| O=c1c2cnn(-c3ccccc3)c2nc(-c2cccs2)n1-c1ccc(Cl)cc1 | inactive |
| Cc1ccc(OCC(=O)NNC(=S)NC(=O)C2CCCCC2)c(C)c1 | inactive |
| N#Cc1c(NC(=O)CCCC(=O)O)sc2c1CCCCC2 | inactive |
| COC(=O)CCNc1ccc2c(c1)OCCO2 | inactive |
| COc1ccc(C(=O)OCC(=O)c2c[nH]c3ccccc23)cc1OC | inactive |
| Clc1ccc(-c2nnc(NC3=NCCCCC3)o2)cc1 | inactive |
| O=C(O)c1ccc(-n2cncn2)c([N+](=O)[O-])c1 | inactive |
| CN(C)c1ccnc2sc(C(N)=O)c(N)c12 | inactive |

| SMILES | outcome |
| --- | --- |
| Cc1ccc(CNC(=O)C2CCN(S(=O)(=O)c3c(C)noc3/C=C/c3ccco3)CC2)cc1 | inactive |
| Cc1nc(N)nc(SCc2ccc([N+](=O)[O-])cc2)c1N | inactive |
| COc1cc(C(=O)Oc2ccccc2/C=N/NC(=O)c2ccc(C)c(Cl)c2)cc(OC)c1OC | inactive |
| COc1cc(/C=N/NC(=O)c2cccc(S(=O)(=O)N3CCOCC3)c2)cc(OC)c1O | inactive |
| CCCCCC(=O)NC(=S)Nc1ccc(Br)cc1C | inactive |
| O=C(N/N=C/c1cccc(O)c1)c1ccc2c(c1)OCCO2 | inactive |
| Cc1cccc(C)c1NC(=O)CN(C)C(=O)c1ccc(-c2cccc(C(F)(F)F)c2)o1 | inactive |
| COCCNC(=O)C(=O)NCC1OCCN1C(=O)c1ccc(Cl)cc1 (stereo unspecified) | inactive |
| COC(=O)c1ccc(/C=C(/NC(=O)c2ccccc2)C(=O)N2CCOCC2)cc1 | inactive |
| Cc1ccc(N=c2c([N+](=O)[O-])nn(-c3ccc4c(c3)OCCO4)n2O)cc1F | inactive |
| COc1ccc(C(=O)NC(=S)NNC(=O)c2ccc3ccccc3n2)cc1 | inactive |
| CC(=O)Nc1ccc(OCC(O)CNC(C)C)cc1 (stereo unspecified) | inactive |
| COc1ccc(-c2cnc(NCc3cc4c(cc3[N+](=O)[O-])OCO4)n2C)cc1 | inactive |
| Cc1ccc(-n2c(C)c([N+](=O)[O-])c3ccc(O)c(CN(C)C)c32)cc1 | inactive |
| O=C(Nc1ncccc1O)c1ccc(S(=O)(=O)NCc2ccco2)cc1 | inactive |
| O=C(/C=C/Nc1ccc(Br)cc1F)c1ccccc1 | inactive |
| COc1ccccc1C=NN=Cc1ccccc1O | inactive |
| CC(=O)c1c(C)[nH]c(C(=O)Nc2ccc(C)cn2)c1C | inactive |
| Cc1ccsc1/C=N/NC(=O)c1ccc2c(c1)OCCO2 | inactive |
| CN(C)c1cccc(C(=O)N/N=C/c2ccccc2F)c1 | inactive |
| CCc1nnc(NC(=O)c2ccc(S(=O)(=O)N3CCOCC3)cc2)s1 | inactive |
| CCCn1c(C)cc(C(=O)COC(=O)c2ccc[nH]c2=O)c1C | inactive |

| SMILES | outcome |
| --- | --- |
| CCn1c2ccccc2c2cc(/C=C(/C#N)C(N)=S)ccc21 | inactive |
| Oc1c(N=NC(=S)Nc2ccccc2F)c2ccccc2n1Cc1cccc(Cl)c1 | inactive |
| COC(=O)C1=C(C)N(c2cc(C)cc(C)c2)/C(=C/c2ccc(O)cc2)C1=O | inactive |
| O=C(CN1CCN(S(=O)(=O)c2ccc(F)cc2)CC1)Nc1cccc(C(F)(F)F)c1 | inactive |
| COC(=O)/C=C/C(=O)Nc1cccc(C(F)(F)F)c1 | inactive |
| CCOc1ccc(C(=O)Nc2nnc(SCC(=O)NCC3CCCO3)s2)cc1 (stereo unspecified) | inactive |
| CN=C1S/C(=C\c2ccc(O)c(Br)c2)C(=O)N1C | inactive |
| CC(=O)O[C@H]1CC[C@@]2(C)C(=CC[C@H]3[C@@H]4CC[C@H](C(C)=O)[C@@]4(C)CC[C@@H]32)C1 | inactive |
| NC(=O)C1(Nc2ccc([N+](=O)[O-])cc2)CCCC1 | inactive |
| Cc1ccccc1Cn1c(O)c(N=NC(=S)Nc2ccccc2F)c2ccccc21 | inactive |
| CCOc1ccc(NC(=O)Cn2cc(C(=O)CC)c3ccccc32)cc1 | inactive |
| O=C(O)c1ccc(N/N=C/c2ccc3ncccc3c2)cc1 | inactive |
| COc1cccc(C(=O)Nc2nc3ccccc3[nH]2)c1 | inactive |
| O=C(CSc1nc2ccccc2c(=O)n1CCCN1CCOCC1)Nc1ccc(Br)cc1 | inactive |
| CC(C)(C)c1ccc(C(=O)Nc2nnc(SCC(=O)NCC3CCCO3)s2)cc1 (stereo unspecified) | inactive |
| CCC(Oc1ccccc1)C(=O)NC1CCSC1=O (stereo unspecified) | inactive |
| O=C(NC1CCCCC1)N1CCN(c2ccc([N+](=O)[O-])cc2)CC1 | inactive |
| CCOC(=O)c1sc2nc(C)nc(NCc3ccccc3)c2c1C | inactive |
